# Screening data as filed in PubChem.
# A selection: hits, their analogues and other compounds. The true share with any hit is near 17%.
# HT1080 IDH1KD tx: toxicity to HT-1080 IDH1 knockdown cells (counter line) | HT-1080 IDH1 knockdown viability, ATP luminescence, 48 h | Potency, µM (doses to about 46.1 µM), most hits filed as cytotoxic | 2% of 360,000 active
#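 Luminescent ATP read-out (CellTiter-Glo, 10 min at room temperature) after 48 h compound exposure at 37 °C gave viability of IDH1-knockdown HT-1080 cells. Activity was normalised to DMSO and cell-free wells, then fitted as concentration-response curves.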
# TDP1 cell CPT: growth inhibition of DT40 Tdp1-/-;hTDP1 cells with camptothecin (screen for TDP1 inhibitors); chicken DT40 Tdp1-/-;hTDP1 cells + 20 nM CPT, ATP luminescence, 48 h; Potency, µM (titrated, usually from 46.2 µM), hits mostly inhibitors; 12% of 420,000 active; also: nearly all actives have a fitted effect of over 55% in size
#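 Chicken DT40 Tdp1-/- cells stably complemented with human TDP1 were seeded at 400 cells/well in medium containing 20 nM camptothecin, exposed to pin-transferred compounds, and grown at 37 °C for at least 48 hr. Viability was read as ATP luminescence.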
# HepG2 tox: kills HepG2 cells in TGF-b inhibitor counter-screen. HepG2 CAGA-GFP viability, ATP luminescence, 18 h. Potency, µM (top dose mostly 46.1 µM), usual class: cytotoxic. 0.76% of 410,000 active
#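 HepG2 CAGA-GFP cells (1000/well, DMEM with 1% FBS) received compound, then TGF-beta at 500 pg/mL final, and were incubated 18 hours at 37 degrees C. Viability was read by CellTiter-Glo luminescence. Media-only wells were set as complete cell-killing and DMSO as no toxicity.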
# HT1080NT lethal: kills 2HG-producing HT-1080-NT fibrosarcoma cells. HT-1080-NT fibrosarcoma viability, CellTiter-Glo ATP luminescence, 48 h. Potency, µM (top dose mostly 46.1 µM), actives largely listed as cytotoxic. 1.6% of 360,000 active. AID 686970;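 also: NT is the 2HG producing partner of a matched IDH1 knockdown line; nearly all actives have a fitted effect of over 55% in size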
#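 Toxicity toward the 2HG-producing NT line was scored as %Activity, normalised to DMSO and no-cell wells, from CellTiter-Glo luminescence after 48 hours' treatment.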
# TDP1 cell noCPT: qHTS for Inhibitors of human tyrosyl-DNA phosphodiesterase 1 (TDP1): qHTS in cells in absence of CPT. DT40 Tdp1-/- hTDP1 cells, no CPT, ATP luminescence, 48 h. Potency, µM (top dose mostly 46.2 µM), hits mostly inhibitors. 15% of 420,000 active; also: nearly all actives have a fitted effect of over 55% in size
#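 Chicken DT40 Tdp1-/- cells stably complemented with human TDP1 were seeded at 400 cells/well with DMSO in place of 20 nM camptothecin. After compound pinning, cells grew at least 48 hr at 37 °C; viability read by CellTiter-Glo luminescence.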
# TGFb inhibitor: blocks TGF-b signaling; HepG2 CAGA-GFP TGF-b/SMAD3 reporter, GFP fluorescence, 18 h; TGF-beta stimulated, 500 pg/mL final; Potency, µM (highest dose often 46.1 µM), usual class: inhibitors; 1.2% of 410,000 active; also: nearly all actives have a fitted effect of over 65% in size
#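 HEPG2 CAGA-GFP, 1000 cells/well; 2 h settle, 37 C; cpd via pin tool; TGF-b 500 pg/mL final; 18 h, 37 C; GFP imaging ex488/em500-530; %Activity normalised to -TGF-b and +DMSO controls; CRC fit, curve class.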
# Numbers stand for hits; i = inactive; ? = inconclusive; nt = not tested or not shown; ! = not confirmed by another sample. Calls follow the shape of the dose curve; as a rule, active = well fitted curve in the direction sought with a large enough effect; inconclusive = small, poorly fitted or top-dose-only effect, or another doubt; inactive = no such curve, though single readings can be large; an effect the other way counts as inactive or inconclusive.
SMILES,HT1080 IDH1KD tx,TDP1 cell CPT,HepG2 tox,HT1080NT lethal,TDP1 cell noCPT,TGFb inhibitor
CCOC(=O)c1c(C)[nH]c(C)c1S(=O)(=O)NCC(=O)Nc1ccc(C)cc1C,nt,i,i,nt,i,?
COc1ccc(NC(=O)CN2C(=O)COc3ccc(S(=O)(=O)Nc4ccccc4)cc32)cc1OC,nt,i,i,nt,i,?
COc1ccc(-c2cn3nc(N4CCCC(C(=O)Nc5ccccc5OC)C4)sc3n2)cc1 (stereo not drawn),nt,15µM,i,nt,16µM,?
COCCCNc1ncnc2c1nnn2C,nt,?,i,nt,i,i
CCC1(CC)Cc2ccccc2C2=C(C(=O)N3CCCCC3)C(=O)C(=O)N21,i,i,i,i,i,i
CC1CC(C)CN(S(=O)(=O)c2ccc3c(c2)CC(C)N3C(=O)C2CC2)C1 (stereo not drawn),i,18µM,i,i,15µM,?
Cc1nnc(SCC(=O)c2c(N)n(C3CC3)c(=O)[nH]c2=O)n1-c1ccccc1,i,i,i,i,i,i
CCOc1ccc(-c2nnc(-c3ccccc3)o2)cc1,i,i,i,i,?,i
CCOC(=O)c1cn2nc(Oc3ccc(C#N)cc3)ccc2n1,i,i,i,i,i,i
CCN(CC)c1ccc(/C=N/NC(=O)c2cccc(S(=O)(=O)N3CCOCC3)c2)c(O)c1,?,4.11µM,i,?,5.8µM,?
c1ccc2c(SCc3cn4ccccc4n3)nncc2c1,i,?,i,i,i,i
Cc1cc(NC(=O)CN(C)CC(=O)Nc2ccc(F)c(F)c2F)no1,i,i,i,i,i,i
CCc1ccc(OCc2nnc(SCC(=O)Nc3cccc(C(=O)N4CCOCC4)c3)o2)cc1,i,i,i,i,i,i
C/C(Cl)=C/Cc1c(C)[nH]c2c(ccc3ccccc32)c1=O,i,?,i,i,23µM,i
O=C(NCC(c1ccc2c(c1)OCO2)N1CCOCC1)c1ccc(F)cc1 (stereo not drawn),nt,i,i,nt,i,i
COc1ccc(CCNC(=O)CN(c2ccccc2OC)S(=O)(=O)c2ccc(C)cc2)cc1,i,20.6µM,i,i,23.1µM,?
COc1cc(C(=O)Nc2ccc3nc(N4CCOCC4)sc3c2)cc(OC)c1OC,i,?,i,i,?,i
C[C@@H]1CN([C@H](C)CO)C(=O)CCCn2cc(nn2)CO[C@H]1CN(C)C(=O)Nc1ccc(F)cc1,i,i,i,i,i,i
O=c1c2c3c(sc2n2cnnc2n1Cc1ccccc1)CN(Cc1ccccc1)CC3,i,16µM,i,i,15µM,i
CCc1cccc2sc(N3CCN(C(=O)c4ccc([N+](=O)[O-])o4)CC3)nc12,?,?,i,i,?,17.8µM
CCOc1ccc(C2c3[nH]c4ccccc4c3CCN2C(=O)CSCc2ccc(F)cc2)cc1 (stereo not drawn),nt,?,i,nt,?,i
CCCCCn1c(-c2ccc(OC)c(OC)c2)nc2ccccc21,nt,?,i,nt,7.3µM,?
O=C(Nc1ccccc1)c1cc(C2CCCCN2C(=O)c2ccc3c(c2)CCO3)on1 (stereo not drawn),i,23.1µM,i,i,18.4µM,i
CCCn1c(NC(=O)C2CCN(C(=O)c3ccccc3C)CC2)nc2ccccc21,i,16.4µM,i,i,?,i
Cn1ncc(Oc2ccc([N+](=O)[O-])cc2)c(Cl)c1=O,i,i,i,i,i,i
SMILES,HT1080 IDH1KD tx,TDP1 cell CPT,HepG2 tox,HT1080NT lethal,TDP1 cell noCPT,TGFb inhibitor
CCc1ccccc1NC(=O)Nc1cc(C(=O)NCc2ccc(OC)cc2)ccc1N1CCCC1,nt,12µM,i,nt,9.2µM,i
CC1(C(=O)NS(=O)(=O)c2ccc(C#N)cc2)CCN1C(=O)CC1CCCCC1 (stereo not drawn),i,i,i,i,i,i
Cc1cc(C(=O)CCC(=O)N(C)CC2COc3ccccc3O2)c(C)s1 (stereo not drawn),i,?,i,i,?,i
COc1ccc(NC(=O)C(=O)NCCC2CCCCN2S(=O)(=O)c2cccs2)cc1 (stereo not drawn),5.8µM,3.66µM,i,?,4.61µM,i
COc1ccc(C(=O)NC(=S)Nc2ccc(Cc3ccncc3)cc2)cc1,21µM,?,i,18µM,18µM,i
O=C(Nc1cccc(C(F)(F)F)c1)Nc1ccc2nc([C@@H]3O[C@H](CO)[C@@H](O)[C@H](O)[C@H]3O)[nH]c2c1,i,i,i,i,i,i
O=c1c(S(=O)(=O)c2cccc(Cl)c2)cn(Cc2ccccc2)c2cc(N3CCCCC3)c(F)cc12,nt,i,i,nt,i,i
O=C(c1ccc(Br)cc1)N1CCC(C(=O)N2CCN(Cc3ccccc3)CC2)CC1,i,?,i,i,?,i
CCN(CC)S(=O)(=O)c1cccc(NC(=O)COc2ccc(C#N)cc2OC)c1,i,?,i,i,23.1µM,i
Cc1ccc(Nc2cc(-c3ccccc3)nc(C)n2)cc1,nt,?,i,nt,26µM,i
COc1cc(CN(C(=O)c2oc3ccccc3c2C)C2CCS(=O)(=O)C2)cc(OC)c1OC (stereo not drawn),nt,?,i,nt,?,i
COc1ccc(CCNC(=O)COc2ccc(N(C)S(=O)(=O)c3ccc(C)cc3)cc2)cc1OC,i,?,i,i,16µM,i
COc1ccc(C)cc1-n1c(-c2ccc(Cl)cc2)cc2c1CC(C)(C)CC2=O,nt,?,i,nt,15µM,i
CC(C)C[C@H]1CNC(=S)N1CC1CCCN1C[C@H](CC(C)C)N1C[C@H](CC(C)C)N(CCc2ccccc2)C1=S (stereo partly drawn),i,8.2µM,i,i,5.8µM,?
COc1cccc(-c2cnc(C(O)c3cccc(F)c3)[nH]2)c1 (stereo not drawn),i,?,i,i,i,i
O=C(c1ccc(NS(=O)(=O)c2ccc3[nH]c(=O)[nH]c3c2)cc1)N1CCN(c2ccccc2O)CC1,i,i,i,i,i,i
CCN(CC)c1ccc(C(=O)Nn2cnc3ccccc3c2=O)cc1,i,i,i,i,i,i
O=c1cc(N2CCCCC2)c(-c2ccccc2)nn1Cc1ccc(Cl)cc1,i,?,i,i,?,i
Cn1ncc([N+](=O)[O-])c1C(=O)Nc1nc2ccccc2n1CCN1CCCCC1,i,i,i,i,?,i
CCOC(=O)c1c(C)[nH]c(CCC(=O)NCc2ccc(N(C)C)cc2)c1C,nt,?,i,nt,18µM,i
CC(=O)c1sc(NC(=O)C2CCN(C(=O)c3ccccc3C)CC2)nc1-c1ccccc1,i,18.4µM,i,i,?,?
